Sampled rows, rich in hits. Any-hit rate of the full collection: about 9.6%.
INS promoter inh = inhibitors of insulin promoter-driven GFP, primary screen, imaging, TRM-6 cells (human fetal islet line), eGFP reporter, cell count; reporter expression induced with tamoxifen; inhibition, % at 2 µM; 0.9% of 130,000 active; AID 1273, 2008;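 active = inhibition above the mean plus 3 SD, with well images judged a real hit on visual review, cut at about 60% in these data, passing the limit was not always enough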
bCat KO growth = primary screen for growth suppressors in beta-catenin knockout HCT116 cells (colon tumor, human) | AID 818, 2007 | viability, % at 10 µM | 1.5% of 140,000 active | HCT116 beta-catenin knockout viability, CellTiter-Glo, 60 h; active compounds read low;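 active = viability at or under a set limit, the compound median less 4 SD, cut at about 6% in these data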;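 note: 0% = Hyamine 1622 control at 20 µM and 100% = untreated cell control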
Lmaj promast = Leishmania major promastigote growth inhibition, primary screen. Leishmania major promastigotes, resazurin fluorescence viability. inhibition, % at 10 µM. 9% of 200,000 active. AID 1063, 2008; in the data active = inhibition above about 50%;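 note: promastigotes grown with compound for 44 hours at 28 °C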
PTEN del growth = growth suppression of PTEN-null HCT116, primary screen, cell-based, CellTiter-Glo; AID 827, 2007; viability, % at 10 µM; 1.2% of 140,000 active; HCT116 PTEN-null viability, 60 h; active compounds read low;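 active = viability at or below a set limit, 4 SD under the median of all tested compounds, cut at about 3.7% in these data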;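 note: PTEN knockout HCT116 line with beta catenin targeted HCT116 as companion control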
Autophagy HCS = autophagy modulators in MEF cells, primary screen, imaging, high-content, MEF GFP-LC3; MEF GFP-LC3 puncta imaging; test concentration mostly 10 µM; 0.98% of 190,000 active; calls only at 10 µM (by protocol);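 active = percentage of spot-positive cells more than 3 SD above its plate mean, without a fluorescence outlier flag or 80% toxicity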;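 note: spot-positive cell cutoff set from DMSO-treated cells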
Insulin prom up = insulin promoter activators in MIN6 cells, imaging, high-content screening, mouse beta cells; z-score at 5 µM; 0.3% of 190,000 active; MIN6 insulin promoter-GFP reporter; active compounds read high; AID 1625, 2009;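 active = z-score above 3 at 5 µM with at least 500 cells counted in the well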
* = called active by the depositor; i = inactive; u = inconclusive; x = no result given; + = active, no number.

SMILES	INS promoter inh	bCat KO growth	Lmaj promast	PTEN del growth	Autophagy HCS	Insulin prom up
CC(=O)C12C3C4C(C5C1C3C5(Br)C41OCCO1)C21OCCO1 (centres undefined)	22	93	29	100	i	-0.09
Cc1cc(NCCCN2CCOCC2)n2ncc(-c3ccc(Cl)cc3)c2n1	x	64	99*	66	i	-0.13
CC(=O)NCCCc1nc2ccccc2n1Cc1ccccc1F	x	x	x	x	x	-0.76
CC(=O)Cc1nsc(NC(=O)c2ccc(-c3cc(C(F)(F)F)ccc3Cl)o2)n1	9	45	-4	43	i	x
O=C(CSc1ccc(Cl)cc1)N1CCN(c2c(Cl)cccc2[N+](=O)[O-])CC1	3	59	65*	62	i	-0.02
CC(C)c1cc(C(=O)NCc2ccco2)no1	x	66	-9	67	x	1.4
CCc1nc(C)cn1S(=O)(=O)c1ccc(Cl)c(Cl)c1Cl	x	33	97*	49	i	0.44
CC(C)NCCCOc1ccc(Cl)cc1Br	-35	81	94*	77	i	-0.54
COc1cccc(CNC(=O)c2cnc(-c3ccccn3)nc2C(F)(F)F)c1	19	105	-2	96	i	-0.37
O=C(c1ccc(COc2ccc(Cl)cc2)o1)N1CCN(Cc2ccc3c(c2)OCO3)CC1	48	91	48	94	i	-0.72
COc1ccc(N(C(C)=O)S(=O)(=O)c2cccc3cccnc23)cc1	-38	91	54*	91	i	-0.11
CCOC(=O)C1=C(O)C(=O)N(CCCn2ccnc2)C1c1ccc(C)cc1 (centres undefined)	x	x	-5	x	i	x
c1ccc(Nc2ncnc3sc4c(c23)CCC4)cc1	-13	104	6	98	i	x
CC(=O)Nc1ccc(S(=O)(=O)Nc2ccccn2)cc1	x	x	-7	x	i	x
COc1cc(C2C(C#N)=C(N)Oc3cc(C)n(CCN4CCOCC4)c(=O)c32)cc(OC)c1OC (centres undefined)	x	114	-7	109	i	x
O=c1c2c3c(sc2n(CCN2CCCC2)c(=O)n1Cc1ccco1)CCCCC3	x	61	87*	62	i	x
COC(=O)C(NC(=O)COc1ccccc1)(Nc1nc2c(s1)CCCC2)C(F)(F)F (centres undefined)	-5	79	65*	78	i	x
CC(C)(C)C(=O)Nc1cccc(-c2nc3ccccc3[nH]2)c1	-7	85	20	79	i	-0.26
COC(=O)c1ccc[n+](CC(=O)c2ccc(Br)cc2)c1	38	101	56*	101	i	0.25
O=C1C=CCC(/C=C/c2ccccc2)O1 (centres undefined)	24	4.3*	38	4	i	-0.29
Fc1ccc(Nc2c(-c3ccco3)nc3ccccn23)cc1	0	66	66*	73	i	0.22
O=C1C2CCCN2C(=O)N1CCN1CCN(c2ccccc2)CC1 (centres undefined)	0	89	61*	95	i	0.14
COc1ccc(C2=NN(CCC(=O)NCc3ccc4c(c3)OCO4)C(=O)CC2)cc1	-25	93	54*	101	i	0.41
CCOC(=O)CCn1nc(-c2ccc(Cl)cc2)cc1N	x	91	4	92	i	0.13
COC(=O)c1ccc(COc2ccccc2/C=C(\C#N)C(=O)Nc2c(C)cccc2C)cc1	-29	2.4*	98*	1.8*	i	0.46
SMILES	INS promoter inh	bCat KO growth	Lmaj promast	PTEN del growth	Autophagy HCS	Insulin prom up
CCOC1CC(C)(C)NC(=S)N1 (centres undefined)	38	93	-2	93	i	-0.11
COc1ccc2c(c1)CCc1c(C(=O)NCCCn3ccnc3)noc1-2	-67	82	100*	92	i	-1.6
Cc1ccc(C)c(C(=O)Cn2ncc(Cl)c(Cl)c2=O)c1	-269	1.8*	95*	1.3*	i	-0.36
Cc1ccc2[nH]c(=O)c(CN(C(=O)c3cccs3)c3ccccc3)cc2c1	x	89	11	81	i	-0.9
CCN1CCCn2c1nc1c2c(=O)n(C)c(=O)n1C	22	90	59*	101	i	-0.11
CCCCOc1c(Cl)cc(CNC(C)(C)CO)cc1OCC	-60	73	42	72	i	-0.54
COC(=O)c1ccnc(/C=N/O)c1	-34	99	0	104	i	0.07
Cc1c(CCOC(=O)c2cc([N+](=O)[O-])cc([N+](=O)[O-])c2)sc[n+]1CC(=O)c1ccc(Br)cc1	x	x	100*	x	i	0.05
O=[N+]([O-])C(C1CCS(=O)(=O)C1)C1CCS(=O)(=O)C1 (centres undefined)	u	x	12	x	i	1.4
CCOc1ccc(NC(=S)Nc2ccc(OCc3ccccc3)cc2)cc1	14	99	52*	104	i	0.1
O=C(NCc1cccnc1)c1cccc(NC(=O)c2ccco2)c1	32	93	77*	99	i	-0.24
CC(C)C1C(C#N)=C(N)Oc2n[nH]c(-c3ccccc3)c21 (centres undefined)	36	95	10	109	i	x
O=C(CCCn1c(=O)[nH]c2ccsc2c1=O)Nc1ccc(F)cc1	x	x	-3	x	i	0.33
CCC1(C)Cc2c(sc3c2c(=O)n(C)c2nnc(SCC(=O)c4ccccc4)n32)CO1 (centres undefined)	-155	x	8	x	i	x
CC(C)[C@H](NC(=O)c1ccccc1Cl)C(=O)NC1CCCCCC1	x	x	22	x	i	-0.06
Cc1ccc2nc(N/N=C/c3ccco3)cc(C)c2c1	x	x	62*	x	i	0.1
COc1nc(NCCc2ccc(OC)c(OC)c2)nc(OC)n1	-33	91	0	99	i	0.17
O=C(NCCCn1ccnc1)c1cc([N+](=O)[O-])cc([N+](=O)[O-])c1	73*	96	-2	98	i	0.27
Cc1ccc(C(=O)COC(=O)c2cccc(NC(=O)c3ccc([N+](=O)[O-])cc3[N+](=O)[O-])c2)cc1	27	95	92*	82	i	x
Cc1cc(C)c2c(c1)-c1c(ssc1=S)C(C)(C)N2C(=O)CN1C(=O)c2ccccc2C1=O	-42	79	97*	70	i	-0.28
Cc1ccc(SCC(=O)Nc2cccc(C(=O)NC(C)(C)C)c2)cc1	-7	76	95*	85	i	x
Cn1c(/C=N/Nc2nc3ccccc3[nH]2)nc2ccccc21	x	x	101*	x	i	-1.2
O=C(CCl)Nc1cn(-c2ccccc2)nc1-c1ccc(F)cc1	x	x	84*	x	i	-0.31
Cc1ccc(C)c(NC(=O)C2(C)CC3c4ccccc4C2c2ccccc23)c1 (centres undefined)	15	78	-2	83	i	x
